Source: the OligoGym collection

The sequences below were run against EHD3 (assay: pooled miR-30 sensor sort-seq; sequence = guide strand). Details: shRNA.
Further: reference of the scale not given here.

Sequence	sensor-assay potency score (higher = more potent)
TTCTTCTTGTTGTCCTTCCCGA	-0.7
TAGAAGATCTCGTCGTACATGG	-0.19
TTTCTTGGGATCCACCACCAGG	-1.36
TCGAAGAGCAGAATGATGCGGT	0.407
TTGACCAGCTCCTTCTTCTTGT	0.288
TTGTCCTTCCCGAACACCGAGG	-1.14
TTGATGACTTCTGAGAACTCAT	-0.245
TGCAAACTCGTCGTCGTCCAGC	-1.01
AAACTCGTCGTCGTCCAGCATG	-1.38
TAGGAAAGAACAGAGCTCCTGG	0.716
TTTGTGGGCATCGAAGAGCAGA	-1.26

Each sequence was assayed against EHMT2 in the same assay as above. Details: shRNA.

Sequence	sensor-assay potency score (higher = more potent)
TTGACGTCCACCTGTCCTGTGC	-0.646
ATCCTTGTTGTCTAAGTCGAAG	-1.84
TTACACTCGAAAATCAGCGGAG	-0.173
TTCATGGTGGACGTCTCGCAGT	-1.22
TAGAGCTTCAACTTCAGACTTG	0.68
TAGCATGCGGATCACCTCGATG	-1.39
TGAGTGGACATCATCACTCATG	-1.27
TTGCTCTGCTGGTCGCTCTGGA	-0.425
TTGAGTTGAAGCGCAAACCACA	-1.4
TTCTTCTTGGCCTTGCGCCGGC	-0.437
TTGAGCTTCAGAAGCATCCTCC	0.398
TTAGTTGTTCAGTTAGAGCTTC	0.313

Each sequence was assayed against EID2B in the same assay as above. Details: shRNA.

Sequence	sensor-assay potency score (higher = more potent)
TTGACATGACCACAAATTGTGA	-1.04
TAAACTGGCACAGCCTGCCTGT	-0.54
TCGCGGAACAACAGCTGCCGGT	-1.55
TTCTATTGAATATTTACTGTTC	0.0406
TAAGTCAGAAGTGTCTTGGGAC	0.252
TTCCTGACAACTCTATTTCTTT	-0.963
TTTTCTATTGAATATTTACTGT	-0.85
TTTTCTTTCATCACTTAGGTTC	-0.263
TTTTTTCTCATATCTTTGCAAA	-1.11
TAACTAAACTGGCACAGCCTGC	-0.861
TATCTTTGCAAAACCATCCTTT	-0.0384
ATACTCGCGGAACAACAGCTGC	-1.3

Each sequence was assayed against EIF1 in the same assay as above. Details: shRNA.

Sequence	sensor-assay potency score (higher = more potent)
TCTTTTTATCGTAATCATCAGC	-0.92
TTTATCGTAATCATCAGCGATC	-0.622
TAGTAAGGGTCTTCCTGCCGTT	-0.658
TTGCAGGCAAACTTTTTCTTAA	-0.992
TTTTATCGTAATCATCAGCGAT	-0.796
